# TDP-43 tox inh = rescues yeast from TDP-43 toxicity. Potency, µM (top dose mostly 46.1 µM), hits mostly activators. actives 0.45% (n = 45,000). yeast TDP-43 toxicity rescue, BacTiter-Glo growth, 24 h; active = well fitted activation curve with a large enough effect; note: 0% is about no effect; nearly all actives have a fitted effect of over 55% in size
#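 TDP-43-expressing yeast, pregrown in raffinose, seeded at OD600 0.02 in galactose medium with compound for 24 hr at 30 deg C. Growth read by BacTiter-Glo luminescence, so rescue of toxicity appears as activation.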
# * marks the source's active call; other numbers are inactive results; i = inactive. The entries come from a sample that favours hits as a whole. Potency is the fitted concentration of half-maximal effect.
SMILES,TDP-43 tox inh
COc1ccc(-n2c(-c3ccc(Cl)cc3Cl)n[nH]c2=S)c(OC)c1,i
COc1ccc(-n2nc([N+](=O)[O-])c(=NCCc3cccc(C)c3)n2O)cc1,13µM*
Cc1cccc(C)c1OCCOC(=O)c1n[nH]c2ccccc12,14µM*
NC(=S)N/N=C/c1ccc(-c2ccc(SC(F)F)cc2)o1,i
O=C(COC(=O)CNC(=O)c1ccccc1)NC1CCCCC1,i
CCNC(=O)C1(C)CCN(Cc2csc(-c3ccccc3)n2)C1 (stereo not drawn),i
O=C1NCCN(C(=O)CCc2nnc(-c3ccsc3)o2)C1c1ccc(F)cc1 (stereo not drawn),i
CC(C)c1ccc(/C=C/C(=O)O)cc1,6.3µM*
COc1ccc(-n2nc(C(=O)NCC(=O)N3CCN(Cc4ccccc4)CC3)c3ccccc3c2=O)cc1OC,i
Cn1cc(-c2cc3n(n2)CCC(=O)N3CC(=O)O)c2ccccc21,i
COC(=O)c1ccc(NC(=O)Cn2cnc3c2c(=O)n(C)c(=O)n3C)cc1,i
COc1ccccc1C(=O)N/C(=C\c1ccc2c(c1)OCO2)C(=O)NCCc1nc2ccccc2[nH]1,i
O=C(NC1CCN(S(=O)(=O)c2cccc(Cl)c2)CC1)C1CCCCC1,i
COc1ccc(-c2nc(CNS(=O)(=O)c3ccc(F)cc3)cs2)cc1,i
COc1ccc(/C=C(\C#N)C(=O)OCC(=O)Nc2c(C)cccc2C)cc1,i
O=S(=O)(NCc1ccco1)c1ccc(Cl)cc1Cl,i
CCC(CC)C(=O)N(C)c1c(C)nc2c(OCc3ccccc3C(=O)OC)cccn12,i
Cc1ccc(-n2nnnc2SCC(=O)NNC(=O)c2ccc([N+](=O)[O-])cc2)cc1,i
COc1cc(C(=O)N2CCC2(C)C(=O)O)cc(OC)c1OC (stereo not drawn),i
COc1ccccc1CNC(=O)Cc1ccc(OC)c(OC)c1,i
CN=c1scc(-c2ccccc2F)n1/N=C/c1ccc[nH]1,i
Cc1nc2ccc(C(=O)N(C)Cc3ccco3)cn2c1N(C)C(=O)CCc1ccccc1,i
O=C(N/N=C/c1ccccc1F)c1ccccc1OCc1ccccc1,i
COc1cc(C(=O)NCc2ccc(-c3nc4ccccc4s3)cc2)cc(OC)c1OC,i
CC1CN(C(=O)C(Sc2ccccc2)c2ccccc2)CC(C)O1 (stereo not drawn),i
SMILES,TDP-43 tox inh
N#CCCn1cc(C(=O)Nc2ccc([N+](=O)[O-])cc2)c(-c2cccs2)n1,i
COc1ccc(NCc2ccc([N+](=O)[O-])s2)c(OC)c1,13µM*
Nc1c(-c2ccccc2)c(CN2CCOCC2)nn1-c1cccc([N+](=O)[O-])c1,i
O=C(CSc1nnc(NC(=O)c2ccccc2)s1)NC1CCCC1,i
CCCN(CC(=O)Nc1ccc(F)c(F)c1F)C(=O)c1ccc2c(c1)NC(=O)CS2,i
CCCCSc1nc(C)c(C(C)=O)cc1C#N,6.3µM*
CC1(c2cccc(Br)c2)NC(=O)N(CC(=O)Nc2ccc(F)cc2)C1=O (stereo not drawn),i
COc1ccc(CNCCC(c2ccc(C)cc2)c2ccco2)cc1 (stereo not drawn),i
Cc1ccc(-n2nc3c(=O)n(CC(=O)Nc4ccccc4F)nc(C)c3c2C)c(C)c1,i
O=C(Cc1cccc(F)c1)Nc1ccc2c(c1)CCC2,i
Cc1ccccc1Cn1cc(NC(=O)CCCn2nc([N+](=O)[O-])cc2C)cn1,i
COc1ccc(NC(=O)c2ccc(NC(=O)C3COc4ccccc4O3)cc2)c(OC)c1 (stereo not drawn),i
O=C1CC(N2CCN(c3ccccc3)CC2)C(=O)N1Cc1ccc(Cl)cc1 (stereo not drawn),i
COc1ccc(-c2csc(NC(=S)NC(=O)c3cccs3)n2)cc1OC,i
CCOc1ccc(N2CC(C(=O)N3CCCCCC3)CC2=O)cc1 (stereo not drawn),i
FC(F)(F)Oc1ccc(NC(=S)NCCCN2CCOCC2)cc1,i
C/C(=N\Nc1ccc(C(=O)O)cc1)c1ccc2c(c1)Nc1ccccc1S2,11µM*
O=[N+]([O-])c1ccc(-c2nc(-c3cccs3)c(-c3cccs3)[nH]2)cc1,3.2µM*
CCN(CC)c1nc(Oc2ccc(C(=O)NN)cc2)nc(Oc2ccc(C(=O)NN)cc2)n1,i
CCC(=O)OCc1cc(=O)oc2ccc3ccccc3c12,i
O=C(NCC1CCN(C(=O)c2c(F)c(F)c(F)c(F)c2F)CC1)c1c(F)c(F)c(F)c(F)c1F,18µM*
CC(=O)Nc1ccc(OCCOc2ccccc2C(C)=O)cc1,i
CCN(Cc1ccccc1)C(=O)COC(=O)c1n[nH]c2ccccc12,i
O=C(Nc1ccc(N2CCCC2)cc1)c1cccc(-c2cc3ccccc3oc2=O)c1,22µM*
COc1ccc(C(=O)NN/C(=N/S(=O)(=O)c2ccc(C)cc2)c2ccccc2)cc1,i
SMILES,TDP-43 tox inh
COc1ccc(NC(=O)C23CC4CC(CC(Cl)(C4)C2)C3)cc1S(=O)(=O)N1CCOCC1,i
COc1ccc(NC(=O)c2cc(S(=O)(=O)NCC3COc4ccccc4O3)ccc2F)cc1 (stereo not drawn),25µM*
CC(=O)Nc1ccc(NC(=O)CCNS(=O)(=O)c2cccc3nsnc23)cc1,i
COc1ccc2c(c1)[nH]c1c(=O)n(CCN3CCOCC3)cnc12,i
COc1ccc(Nc2nc3cc(-c4ccccc4C)sc3c(=O)n2C)cc1OC,20µM*
Cc1csc(NC(=O)CCC(=O)N(CC(=O)NC2CCCC2)Cc2ccccc2)n1,i
O=C(O)c1ccc(NC(=S)NC(=O)c2ccc(-c3ccccc3)cc2)cc1,13µM*
Cc1ccccc1-c1cc2nc(NCCCN(C)C)n(C)c(=O)c2s1,i
COc1ccc(Cc2nc3c4cnn(-c5ccccc5Br)c4ncn3n2)cc1,i
CC(C)c1cccc(-c2csc(C(C)(O)c3ccccc3)n2)c1 (stereo not drawn),i
COc1ccc(-c2nc(CNS(=O)(=O)c3cccc(F)c3)cs2)cc1,16µM*
O=C(Cc1ccccc1)Nc1ccc(F)cc1,i
COc1ccc(OC)c2c1cc(C(=O)N[C@H](C(=O)N1CCC(C(=O)O)CC1)C(C)C)n2C,i
N#C/C(=C/c1ccc(N2CCOCC2)o1)c1ccc(Br)cc1,14µM*
CCCN(C(=O)c1cc2c(s1)-c1ccccc1SC2)c1ccccc1F,i
CCCCNC(=O)N1c2ccccc2CC1C (stereo not drawn),i
Cn1cc(/C=N/NC(N)=S)c2ccccc21,i
Cn1nnnc1SCC(=O)Nc1cc(C(F)(F)F)ccc1N1CCOCC1,i
COc1ccc(NC(=O)CCSCCc2ccccn2)cc1OC,i
Clc1cccc(COn2c(-c3ccc(Cl)cc3Cl)nc3ncccc32)c1,25µM*
Cc1csc(NC(=O)c2ccc(COc3ccccc3)o2)n1,18µM*
COc1ccc(OC)c(NC(=O)C2(C)CCN2Cc2ccsc2)c1 (stereo not drawn),i

# Source: PubChem
